{"source": "PubChem BioAssay (NCATS)", "key": {"[1]": {"test": "P-glycoprotein substrates identified in KB-3-1 adenocarcinoma cell line, qHTS therapeutic library screen (AID 1346986); also: nearly all actives have a fitted effect of over 60% in size;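 also: potency is for cytotoxicity meaning loss of cell viability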", "procedure,_shortened": "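Viability read by CellTiter-Glo after 72 h compound exposure in dose-response of KB-3-1 and KB-8-5-11 (P-gp-high) cells. Hits needed AC50 < 10 uM, >50% maximum response and curve class -1.1 to -2.4. Cherry-picks retested ± tariquidar, including pcDNA/MDR-19 HEK-293 pair.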"}, "[2]": {"test": "P-glycoprotein substrates identified in KB-8-5-11 adenocarcinoma cell line, qHTS therapeutic library screen (AID 1346987); also: nearly all actives have a fitted effect of over 65% in size; as to activity change, negative = cytotoxicity: series mostly up to about 44 µM", "procedure,_shortened": "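Compounds are pinned in dose-response onto KB-8-5-11 cells (500 cells/well, colchicine-free medium) and left 72 h at 37 degree C. CellTiter-Glo luminescence then yields AC50 values.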"}}, "note": "Inconclusive results are not listed. Entries that show only a call come without a potency. Values without a mark were called inactive. Active and inactive are the calls of the source. Calls follow the shape of the dose curve; as a rule, active = well fitted curve in the direction sought with a large enough effect; inconclusive = small, poorly fitted or top-dose-only effect, or another doubt; inactive = no such curve, though single readings can be large; an effect the other way counts as inactive or inconclusive. Potency is read from the fitted curve at half-maximal effect.", "data": [{"smiles": "CC(=O)OCC(=O)[C@@]12O[C@@H]1C[C@H]1[C@@H]3CC=C4C[C@@H](O)CC[C@]4(C)[C@H]3CC[C@@]12C", "values": [{"measurement": "Potency", "setting": "[1]", "result": "inactive"}, {"measurement": "Potency", "setting": "[2]", "result": "inactive"}]}, {"smiles": "Cc1cccc(N2CCN(C(=O)c3cc(S(=O)(=O)N(C)C)ccc3N3CCCC3)CC2)c1C", "values": [{"measurement": "Potency", "setting": "[1]", "result": "inactive"}, {"measurement": "Potency", "setting": "[2]", "result": "inactive"}]}, {"smiles": "CC(C)C[C@H](CO)Nc1nc(S[C@@H](C)c2ccccc2)nc2nc(N)sc12", "values": [{"measurement": "Potency", "setting": "[1]", "result": "inactive"}, {"measurement": "Potency", "setting": "[2]", "result": "inactive"}]}, {"smiles": "C[C@H](Nc1ncnc2nc[nH]c12)c1cc2cccc(Cl)c2c(=O)n1-c1ccccc1", "values": [{"measurement": "Potency", "setting": "[1]", "result": "20.6 µM (active)"}, {"measurement": "Potency", "setting": "[2]", "result": "inactive"}]}, {"smiles": "CCOc1ccc(-n2c(C(C)N(Cc3cccnc3)C(=O)Cc3ccc(F)c(C(F)(F)F)c3)nc3ncccc3c2=O)cc1", "note": "(stereo not drawn)", "values": [{"measurement": "Potency", "setting": "[1]", "result": "inactive"}, {"measurement": "Potency", "setting": "[2]", "result": "inactive"}]}, {"smiles": "CC(=O)O[C@@H]1C2=C(O)C(=O)[C@](C)(OC(C)=O)C(=O)C2=CO[C@@]12O[C@@H](C)CC[C@H]2OC(C)=O", "values": [{"measurement": "Potency", "setting": "[1]", "result": "inactive"}, {"measurement": "Potency", "setting": "[2]", "result": "inactive"}]}, {"smiles": "COC1=CC(=O)C=C(C)C12Oc1c(Cl)c(OC)cc(OC)c1C2=O", "note": "(stereo not drawn)", "values": [{"measurement": "Potency", "setting": "[1]", "result": "inactive"}, {"measurement": "Potency", "setting": "[2]", "result": "inactive"}]}, {"smiles": "CN(CC1COCCO1)S(=O)(=O)Nc1ccc2ccc3ncc(-c4cnn(C)c4)cc3c(=O)c2c1", "note": "(stereo not drawn)", "values": [{"measurement": "Potency", "setting": "[1]", "result": "11.6 µM (active)"}, {"measurement": "Potency", "setting": "[2]", "result": "14.6 µM (active)"}]}, {"smiles": "CC1(C)CC[C@]23CO[C@@]4(CCC5[C@@]6(C)CC[C@H](O[C@@H]7OC[C@H](O[C@@H]8O[C@H](CO)[C@@H](O)[C@H](O)[C@H]8O[C@@H]8OC[C@@H](O)[C@H](O)[C@H]8O)[C@H](O)[C@H]7O)[C@@](C)(CO)C6CC[C@@]5(C)[C@]4(C)CC2=O)[C@@H]3C1", "note": "(stereo partly drawn)", "values": [{"measurement": "outcome", "setting": "[1]", "result": "inactive [at 9.29 µM]"}, {"measurement": "activity change, negative = cytotoxicity", "setting": "[2]", "result": "-22.9% [at 9.29 µM]"}]}]}
